Results taken from PubChem BioAssay AID717 (Columbia University Molecular Screening Center, 2007).
The whole screen tested about 91,000 compounds, of which about 40 (0.04%) were called active. No stated cut-off is given here; in the data, active means activation above about 37%; inactive means the rest. A selection follows.

biological target: Bifunctional epoxide hydrolase 2 (Homo sapiens) (UniProt P34913); test: soluble epoxide hydrolase activators, primary screen, biochemical, human sEH (AID 717); details: purified human sEH enzymatic activity, activator screen; at 2 µM; stronger effect = higher value
Sequence (P34913 whole entry, looked up): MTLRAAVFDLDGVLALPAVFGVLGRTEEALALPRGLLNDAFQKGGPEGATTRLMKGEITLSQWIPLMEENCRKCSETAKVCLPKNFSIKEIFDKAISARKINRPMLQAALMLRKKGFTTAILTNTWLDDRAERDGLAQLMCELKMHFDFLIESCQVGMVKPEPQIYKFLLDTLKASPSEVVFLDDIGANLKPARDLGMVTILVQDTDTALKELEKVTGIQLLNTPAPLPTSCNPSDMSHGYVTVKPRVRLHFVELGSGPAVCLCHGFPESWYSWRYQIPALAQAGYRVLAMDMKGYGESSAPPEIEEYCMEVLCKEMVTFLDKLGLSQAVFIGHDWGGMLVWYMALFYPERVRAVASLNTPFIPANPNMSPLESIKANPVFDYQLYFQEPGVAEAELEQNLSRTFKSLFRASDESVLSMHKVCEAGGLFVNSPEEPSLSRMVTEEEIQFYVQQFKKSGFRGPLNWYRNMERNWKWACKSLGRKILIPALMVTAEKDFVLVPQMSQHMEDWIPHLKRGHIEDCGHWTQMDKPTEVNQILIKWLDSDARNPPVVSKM

activation, inactive:
Cc1nc(SCC(=O)N2CC(=O)Nc3ccccc32)c2c(C)c(C)sc2n1 -1.1%
COc1ccc(Cc2nnc(SCC(=O)c3cccc([N+](=O)[O-])c3)n2C)cc1 16.7%
O=C(Nc1ccc2c(c1)OCCO2)c1ccc(Cl)c(S(=O)(=O)N2CCCCC2)c1 -77.7%
CCCCNC(=O)C(=O)c1ccccc1NC(C)=O -0.9%
CC(C)(CCl)C(=O)Nc1ccc(Sc2ccc(F)cc2)cc1 -29.2%
O=C(CCNS(=O)(=O)c1ccccc1C(F)(F)F)NCc1ccc2c(c1)OCO2 3.4%
COCCCNCC(=O)Nc1sc(C)c(C)c1C(=O)OC -1%
Cc1ccc(CNC(=O)C2CC(c3ccccc3[N+](=O)[O-])=NO2)o1 (stereo not given) 1.1%
Cc1c(NC(=O)CCCOc2ccccc2)cccc1[N+](=O)[O-] -9.6%
CCC(C)n1c(-c2cc(OC)c(OC)c(OC)c2)nc2nc3ccccc3nc21 (stereo not given) 0.8%
COc1cc(C(=S)N2CCOCC2)cc(OC)c1OC(=O)c1cc([N+](=O)[O-])c(C)c([N+](=O)[O-])c1 -3.8%
COc1ccc(/C=C(/NC(=O)c2ccc(C)cc2)c2nc3ccccc3[nH]2)cc1OC 4.1%
O=C(O)c1ccccc1-c1ccccc1C(=O)Nc1cccc2ccccc12 6.9%
O=C(Nc1nnc(CCOCCOCCc2nnc(NC(=O)c3ccco3)s2)s1)c1ccco1 -12%
CCn1c(SCc2ccc(C)cc2)nnc1-c1nn(-c2ccccc2)ccc1=O 17.2%
CC(Oc1ccc(F)cc1F)C(=O)/C=C/N(C)C (stereo not given) 0.5%
CCOC(=O)C1=C(C)Nc2sc(C(=O)c3ccc(Br)cc3)c(N)c2C1c1ccc(C(=O)OC)cc1 (stereo not given) -3.6%
Cc1cc([N+](=O)[O-])c(NC2CCCCC2)c([N+](=O)[O-])c1 3.5%
O=C(NCCc1ccccn1)c1cc(C(=O)C2CCCCC2)c[nH]1 9.3%
CC(C)c1cc(C(N)=O)c(NC(=O)c2cccc(COc3ccc(Br)cc3)c2)s1 -3.7%
Cc1ccc(NC(=S)NC2CCCC2)cc1 -29.3%
COC(=O)c1ccccc1OCC(=O)N1CCN(c2ccc(Cl)cc2)CC1 -44.9%
C=CCNc1cnn(-c2ccc(C)cc2)c(=O)c1Cl 0.5%
CCc1cccc2c(C=C(C#N)C#N)cn(CC(=O)N3CCCCC3)c12 5%
COCCCn1c(SCc2cccc(OC)c2)nc2cc(OC)c(OC)cc2c1=N -5.2%
C=CCNC(=O)c1sc(SC)cc1-c1ccc(Cl)cc1 14.9%
O=C(O)/C=C/C(=O)Nc1ccc(F)cc1F 6.8%
C/C(=N\NS(=O)(=O)c1cccc([N+](=O)[O-])c1)c1cc2ccccc2o1 -6%
COc1cccc(/C=N/NC(=O)c2cccc([N+](=O)[O-])c2)c1OS(=O)(=O)c1ccc(C)cc1 -13.5%
CCC(=O)OCc1c(C(F)(F)F)nn(C)c1Oc1cccc(C(F)(F)F)c1 -5.9%
Cc1nn(CC(=O)Nc2nc3ccccc3s2)c(C)c1[N+](=O)[O-] 8%
O=C(Cn1cncn1)N/N=C/c1c2ccccc2cc2ccccc12 -1.1%
CONC(=O)c1cc(OCC(F)(F)F)ccc1OCC(F)(F)F -7.2%
CC(=O)NS(=O)(=O)c1ccc(NC(=O)/C=C/c2ccccc2Cl)cc1 -14.4%
Cc1ccc(N2CCN(/N=C/c3cccs3)CC2)cc1 1.6%
CC(C)(C)NC(=O)NC(=O)COC(=O)CCC1CCCCC1 -0.5%
Cc1cc2c(cc1C)N(C(=O)CN1C(=O)c3ccccc3C1=O)C(C)(C)c1ssc(=S)c1-2 18.1%
O=C(NCc1cccnc1)c1cccnc1Sc1ccc(Cl)cc1 17.3%
N/C(=N\OC(=O)CCc1ccccc1)c1ccc(Cl)cc1 10.5%
CC1CCN(C(NC(=O)c2ccco2)C(=O)c2ccccc2)CC1 (stereo not given) -0.4%
CCCCCCCCOC1OC(CO)C(O)C(O)C1NC(C)=O (stereo not given) -6.6%
O=C(CSc1ccccc1)Nc1ccc(NC(=O)c2ccco2)cc1 -17.6%
CC(=O)c1cnn(-c2cc(Oc3ccc(F)cc3)ncn2)c1C 7.1%
O=C(NCCCCCCCCCNC(=O)C(F)(F)F)C(F)(F)F -6.7%
O=C(Nc1ccn(Cc2ccccc2F)n1)c1ccc(COc2ccc(Cl)cc2Cl)o1 -1.7%
